High-throughput results as filed in PubChem BioAssay.
FBW7 act – human FBW7 E3 ligase activation, primary screen; AlphaScreen FBW7–phospho-cyclin E peptide binding, activator screen; actives 0.13% (n = 650,000); AID 1259310; Q969H0; normalized activity (activation), % at 26.1 µM; in the data active means normalized activity above about 1.9%;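 further: purified mutant Fbw7 with reduced substrate affinity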
GPR151 activ – activates the human receptor GPR151 | Q8TDV0 | PathHunter beta-arrestin GPR151 cells, luminescence | activation, % at 11.2 µM | actives 1% (n = 650,000); in the data active means activation above about 4.9%
MITF inh – human MITF inhibition, primary screen | O75030 | AlphaScreen MITF homodimerization, bead proximity signal | actives 0.91% (n = 650,000) | inhibition, % at 2.6 µM; in the data active means inhibition above about 50%
Target sequence (O75030 whole entry, looked up): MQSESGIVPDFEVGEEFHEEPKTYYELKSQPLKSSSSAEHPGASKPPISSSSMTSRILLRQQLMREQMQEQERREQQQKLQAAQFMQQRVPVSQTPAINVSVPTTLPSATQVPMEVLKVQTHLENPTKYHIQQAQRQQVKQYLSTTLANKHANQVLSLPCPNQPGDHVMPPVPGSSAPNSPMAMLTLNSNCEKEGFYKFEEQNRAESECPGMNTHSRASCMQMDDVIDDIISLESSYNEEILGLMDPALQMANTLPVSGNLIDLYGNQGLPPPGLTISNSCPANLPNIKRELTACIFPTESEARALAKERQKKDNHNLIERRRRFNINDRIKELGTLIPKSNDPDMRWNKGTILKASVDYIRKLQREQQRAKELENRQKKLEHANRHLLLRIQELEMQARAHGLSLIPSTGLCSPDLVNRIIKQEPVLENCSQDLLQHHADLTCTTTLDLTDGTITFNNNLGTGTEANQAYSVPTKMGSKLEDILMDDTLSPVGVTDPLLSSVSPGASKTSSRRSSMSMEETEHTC
TEAD-YAP inh – TEAD-YAP interaction inhibition; HEK-TIYL cells, TEAD-Gal4/YAP UAS-luciferase luminescence; inhibition, % at 9.12 µM; actives 1.4% (n = 640,000); in the data active means inhibition above about 32%
GPR151 confirm – human GPR151 activation, confirmation screen | shares compounds with GPR151 activ | GPR151 PathHunter beta-arrestin cells, luminescence, 90 min; % of EA-reagent control over plate median | activation, % at 11.2 µM | 6,700 tested, under 10 active;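 active means mean percent activation across replicates above the confirmation screen cutoff of 4.91%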
GPR119 counter – GPR119 activation, counter-screen for GPR151 activators | shares compounds with GPR151 activ | GPR119 PathHunter beta-arrestin cells, luminescence, 90 min; 0 = compound-well median, 100 = enzyme-acceptor control | activation, % at 11.2 µM | actives 0.3% (n = 6,700) | AID 1508611;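 active means mean percent activation in the counterscreen above 29.09%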;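 further: counterscreen on off-target GPR119 to flag nonselective hits from the GPR151 activator screen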
Of the large screens only hits and unclear results are named; the others gave an inactive call (follow-up assays come after a bar, where shown). Shown are actives, neighbours in structure and some others; about 3.5% of the full set was active somewhere.

OCCNc1nc(-c2csc3ccccc23)nc2c1ncn2Cc1ccc(C(F)(F)F)cc1	GPR151 activ 6.1 | GPR151 confirm inactive | GPR119 counter inactive
NS(=O)(=O)c1ccc(CCNC(=O)CSc2nc(NC3CCCCC3)c3ccccc3n2)cc1	GPR151 activ 5.1 | GPR151 confirm inactive | GPR119 counter inactive
CS(=O)(=O)N(CC(N)=O)c1ccc(Cl)cc1Cl	none
COCc1cc(C)nc2sc(C(=O)c3ccccc3)c(N)c12	none
CC(C)(CO)CN1CCCC(C(=O)Nc2cccc(-c3ccc(F)cc3)c2)C1 (stereo not drawn)	GPR151 activ 6.2 | GPR151 confirm inactive | GPR119 counter inactive
CCOC(=O)C(=O)Nc1ccc2nc3n(c(=O)c2c1)CCCCC3	GPR151 activ 5.4 | GPR151 confirm inactive | GPR119 counter inactive
Cn1c(Nc2nc(C(=O)NCc3nc4ccccc4[nH]3)cs2)nc2ccccc21	none
CCOc1ccc(C(=O)COC(=O)Cc2ccccc2Nc2c(Cl)cccc2Cl)cc1	none
CCn1c2ccccc2c2cc(CN3CCN(Cc4ccc(OC)c(OC)c4OC)CC3)ccc21	none
CCOc1cccc2c1OC(c1ccccc1Cl)N1N=C(c3ccc(C)o3)CC21 (stereo not drawn)	none
Cc1cc(C(F)(F)F)c(C#N)c(SC2CC(=O)N(c3ccccc3)C2=O)n1 (stereo not drawn)	GPR151 activ 9.3 | GPR151 confirm inactive | GPR119 counter inactive
Cc1n[nH]c(=S)n1/N=C/c1ccc(F)cc1	GPR151 activ 5.4 | GPR151 confirm inactive | GPR119 counter inactive
COc1cccc(CNC(=O)c2cc(-c3ccncc3)nc3ccccc23)c1	none
Cn1c(=O)c2ncn(CC(=O)Nc3ccc(C(=O)O)cc3)c2n(C)c1=O	GPR151 activ 5.2 | GPR151 confirm inactive | GPR119 counter inactive
COc1ccc(OC)c(CN2CCN(c3ccccc3OC)CC2)c1	none
O=C(O)c1ccc(-c2cnc3ccc(NCc4ccc(F)cc4)nn23)cc1	none
S=C1NC2(CCCCC2)NN1c1ccccc1	GPR151 activ 6.6 | GPR151 confirm inactive | GPR119 counter inactive
CCOC1OC(=O)C(Cl)=C1Nc1cccc(C)c1 (stereo not drawn)	GPR151 activ 5.0 | GPR151 confirm inactive | GPR119 counter inactive
N#Cc1ccc(/C=N/NC(=O)c2ccccc2O)cc1	none
Cc1ccc(NC(=O)C2CCCN2Sc2ccccc2[N+](=O)[O-])c(C)c1 (stereo not drawn)	GPR151 activ 6.0 | GPR151 confirm inactive | GPR119 counter inactive
COC(=O)c1cc2sc(C)cc2n1Cc1cc(=O)n2ccccc2n1	GPR151 activ 9.1 | GPR151 confirm inactive | GPR119 counter inactive
O=[N+]([O-])c1ccc(C2N(c3ccccc3)CCN2c2ccccc2)s1	GPR151 activ 4.9 | GPR151 confirm inactive | GPR119 counter inactive
O=C(OCc1nc2ccccc2s1)c1ccc(O)cc1	none
CC(=O)Nc1ccc(NC(=O)c2ccnc(Nc3ccc4ncccc4c3)c2)cc1	none
Nc1cc2c(cc1C(=O)c1cccc(Br)c1)OCCO2	GPR151 activ 5.4 | GPR151 confirm inactive | GPR119 counter inactive
c1ccc(-c2ccc(C3=NN(c4ccccc4)C(c4ccccc4)C3)cc2)cc1 (stereo not drawn)	none
CS(=O)(=O)c1ccc2nc(NC(=O)CS(=O)(=O)c3ccc(Cl)cc3)sc2c1	GPR151 activ 5.4 | GPR151 confirm inactive | GPR119 counter inactive
Cc1cc(C)cc(NC(=O)C(C)N2C(=O)c3ccccc3C2=O)c1 (stereo not drawn)	none
O=C(CN1C(=O)COc2ccccc21)Nc1cccc(F)c1	GPR151 activ 5.2 | GPR151 confirm inactive | GPR119 counter inactive
Cc1nc(N2CCC(C(N)=O)CC2)c2c(-c3cccs3)csc2n1	GPR151 activ 5.4 | GPR151 confirm inactive | GPR119 counter inactive
Cc1cc(NC(=O)CSc2nc3nccnc3c(=O)n2CCC(C)C)n[nH]1	none
CNC(=S)N1CCC(C(=O)NC(c2cccc(OC)c2)c2ccccn2)CC1 (stereo not drawn)	GPR151 activ 6.9 | GPR151 confirm inactive | GPR119 counter inactive
CCOC(=O)c1[nH]c(C)c(C(=O)Nc2ccc(C)c(C)c2)c1C	GPR151 activ 5.0 | GPR151 confirm inactive | GPR119 counter inactive
N/C(=N\OC(=O)CCC1CCCC1)c1ccc(Cl)cc1	GPR151 activ 6.0 | GPR151 confirm inactive | GPR119 counter inactive
Cc1ccc(C(=O)N/N=C\C(Br)=C\c2ccccc2)cn1	GPR151 activ 5.8 | GPR151 confirm inactive | GPR119 counter inactive
CCOc1cc(C2C(C(=O)OC)=CN(Cc3ccc(Cl)cc3)C=C2C(=O)OC)ccc1O	none
O=C(COc1ccc(Cl)cc1Cl)NCc1ccco1	none
COc1cc(/C=C2\SC(N)=NC2=O)ccc1OC(=O)c1ccc(Cl)cc1	none
CCc1ccccc1NC(=O)COc1ccc(C#N)cc1	GPR151 activ 7.5 | GPR151 confirm inactive | GPR119 counter inactive
COc1ccc(-c2cccc3cnc(Nc4ccc(-n5cnc(N6CCOCC6)n5)cc4)nc23)cc1F	none
Cc1ccc(CNC(=O)Cc2ccc(Cl)cc2)cc1	GPR151 activ 8.4 | GPR151 confirm inactive | GPR119 counter inactive
CC(C)(C)c1nnc(N/N=C/c2ccc(O)cc2)[nH]c1=O	none
O=C(/C=C/c1ccc(-c2ccc(Br)cc2)o1)N1CCOCC1	GPR151 activ 5.4 | GPR151 confirm inactive | GPR119 counter inactive
COc1cccc(/C=N/NC(=O)c2nn(C)cc2Br)c1O	none
COc1ccc(-c2noc(CN(C)Cc3ccncc3C)n2)c(OC)c1OC	GPR151 activ 15 | GPR151 confirm inactive | GPR119 counter inactive
Nc1cc(=O)[nH]c(SCC(=O)N2CCN(C(c3ccccc3)c3ccccc3)CC2)n1	GPR151 activ 9.4 | GPR151 confirm inactive | GPR119 counter inactive
Cc1ccc(NC(=O)C(C)N2C(=O)c3ccccc3C2=O)cc1C (stereo not drawn)	GPR151 activ 6.3 | GPR151 confirm inactive | GPR119 counter inactive
CC(=O)Nc1ccc2nc(-c3ccc(-c4nc(-c5ccccc5)c5cc(NC(C)=O)ccc5n4)cc3)nc(-c3ccccc3)c2c1	none
C=CCNC(=O)CN1CCN(C(c2ccccc2)c2ccccc2)CC1	GPR151 activ 6.2 | GPR151 confirm inactive | GPR119 counter inactive
Cc1sc(NC(=O)c2ccco2)c(C(c2cccnc2)N2CCOCC2)c1C (stereo not drawn)	none
CC(C)C[C@H]1NC(=O)[C@@H]2C[C@H](NCc3ccc(F)c(F)c3)CN2C1=O	none
